# Laboratory results published in PubChem BioAssay AID1259240 (Keith Lab, Institute of Cancer Science, University of …, 2017).
# A number with no mark means an inactive call. Activity calls are given as the source filed them. Rule as the data show it: active = fold change mostly below about -2 (no sharp cut-off); inactive = mostly above about -1.8.
# Test: TERT promoter activity modulators, primary screen, cell-based, luciferase reporter, human (AID 1259240)
# Details: A2780 TERT promoter luciferase reporter, 16 h; at 20 µM, fold versus average of vehicle-only wells
Compound,fold change,outcome
Fc1ccc(-c2nnc3ccc(NCCN4CCOCC4)nn23)cc1,-1.13,
COC(=O)c1ccc(C(=O)OC)c(NC2=NS(=O)(=O)c3ccccc32)c1,1.16,
O=C(CN1C(=O)COc2ccc(S(=O)(=O)N3CCCCCC3)cc21)N1CCC2(CC1)OCCO2,-1.25,
CC(C)CNC(=O)CCN1C(=O)c2ccccc2S1(=O)=O,-2.25 (active),
NCCn1c(-c2cccnc2)n[nH]c1=S,-1.19,
Cc1cc(C(=O)O)ccc1-n1c(C)cc(C=C2C(=O)c3ccccc3C2=O)c1C,-2.23 (active),
COc1ccc(C2CC(=O)Nc3cc(OC)cc(OC)c32)c(OC)c1 (stereo unspecified),-1.41,
COc1ccc(NC(=O)Nc2c(C)n(C)n(-c3ccccc3)c2=O)cc1,-1.33,
Cc1ccc(N2CC(O)=C(c3nc4ccccc4c(=O)[nH]3)C2=N)cc1C,,inactive
CCOC(=O)N1CCC(Nc2c(N(C)C3CCCCC3)c(=O)c2=O)CC1,1.05,
Cc1csc(NC(=O)C2CCCN2S(=O)(=O)c2cccc3cccnc23)n1 (stereo unspecified),-1.27,
COc1ccc(C2C=C(c3cccnc3)Nc3nc4ccccc4n32)cc1 (stereo unspecified),,inactive
Fc1ccc(-c2ncc3ccccn23)cc1,1.16,
COc1ccc(-c2cc(N)n(S(=O)(=O)c3ccc([N+](=O)[O-])cc3)n2)cc1OC,1.17,
O=C(CC(=O)Nc1ccccn1)Nc1ccc2nc3n(c(=O)c2c1)CCCCC3,-1.11,
O=C(NC1CCCCCC1)C1CCC(CNc2c(NC3CCCCC3)c(=O)c2=O)CC1 (stereo unspecified),-1.28,
